CHT allo act: allosterically activates the human high affinity choline transporter; Q9GZV3; CHT-expressing cells, membrane potential dye, choline EC20; active compounds read high; LV-AA mutant CHT in HEK293 cells; B-score at 10 µM; actives 0.49% (n = 310,000); AID 488977;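 active = initial fluorescence not abnormally high and integrated response B-score, plate-corrected, over 3 SD above library mean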
CHT block: inhibits the human high affinity choline transporter | CHT-expressing cells, membrane potential dye, choline response; active compounds read low | B-score at 10 µM | AID 488975 | Q9GZV3 | actives 0.86% (n = 310,000);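 active = B-score over 3 SD under the library average, and starting fluorescence ratio not unusually high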;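 note: choline stimulus applied at its EC90 after an EC20 pre-addition; B-score computed on integrated fluorescence ratio after choline addition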
EP2 modulator: EP2 receptor (human) modulation; EP2-expressing cells, cAMP HTRF FRET, PGE2 co-stimulation; induction, % at 25 µM; actives 0.83% (n = 260,000);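 active = compounds whose cAMP rise, as percent of the full-agonist control response, exceeds 60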;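 note: rat C6 glioma line stably carrying human EP2 under a CMV promoter; the protocol text gives 20 µM as final concentration; 100% = response of wells given 1 µM PGE2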
Target sequence (P43116 whole entry, looked up): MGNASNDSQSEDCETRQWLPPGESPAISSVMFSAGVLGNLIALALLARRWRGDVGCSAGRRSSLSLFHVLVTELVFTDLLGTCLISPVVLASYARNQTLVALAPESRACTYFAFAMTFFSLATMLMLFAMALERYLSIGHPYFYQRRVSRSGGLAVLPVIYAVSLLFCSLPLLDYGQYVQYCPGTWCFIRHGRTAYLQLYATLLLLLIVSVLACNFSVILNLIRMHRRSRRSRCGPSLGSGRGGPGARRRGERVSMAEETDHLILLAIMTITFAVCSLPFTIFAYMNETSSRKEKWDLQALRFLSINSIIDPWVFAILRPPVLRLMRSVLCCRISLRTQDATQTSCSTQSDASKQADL
EP2 antag: blocks the human prostaglandin E2 receptor EP2; P43116; C6 glioma cells expressing human EP2, cAMP TR-FRET; cells stimulated with saturating PGE2; inhibition, % at 25 µM; actives 0.52% (n = 260,000); AID 1422;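 active = percent inhibition above 40 after rounding to a whole number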;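 note: rat C6 glioma host cells with rolipram phosphodiesterase inhibitor present; the protocol text gives 20 µM as final concentration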
EP2 cAMP induct: human EP2 receptor cAMP induction, negative in counter-screens; shares compounds with EP2 modulator; C6 glioma EP2 cells, cAMP HTRF induction; plus low (about EC15) PGE2 agonist; calls only at 20 µM (by protocol); actives 47% (n = 1,300);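 active = cAMP induction above 50% in the main assay while under 30% in all four parallel counter assays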;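 note: rat C6 glioma cells stably expressing human EP2 receptor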
The depositor's hits bear a star; i = inactive; · = no result given; + = active, no number. An excerpt weighted towards active compounds, which were near 2.1% of everything screened.

SMILES	CHT allo act	CHT block	EP2 modulator	EP2 antag	EP2 cAMP induct
CCN(Cc1cc(Cl)cc(C)c1O)Cc1c(O)ccc2ccccc12	·	·	54	38	i
COc1cccc(OCC(=O)Nc2ccccc2-c2ccccc2)c1	i	i	70*	13	+
O=C(Nc1ccccc1Oc1ccccc1)c1ccccc1F	i	i	68*	5	i
CCOC(=O)c1cccc(NC(=O)CSc2nc3c(c(=O)n(C)c(=O)n3C)n2CC)c1	·	·	-3	13	·
CCc1nn(CC(=O)N(C)C2CCCCC2)c(=O)c2cc3occc3n12	·	·	16	·	·
CSc1nnc2n(Cc3ccccc3)c(=O)c3c4c(sc3n12)COC(C(C)C)C4 (configuration not stated)	i	i	45	·	·
CC1C(=O)N(Cc2cccc(F)c2)c2ccccc2N1C(=O)c1ccccc1 (configuration not stated)	i	i	·	·	·
Clc1ccc(-c2ccc(/C=N/Nc3cc(N4CCOCC4)nc(N4CCOCC4)n3)o2)cc1	i	i	108*	5	+
O=C(c1cccs1)N1N=C(c2ccccc2)CC1c1ccc(O)cc1 (configuration not stated)	i	i	74*	14	i
Fc1cccc(CSc2ncnc3c2oc2ccccc23)c1	i	i	80*	15	i
CCOC(=O)CSc1nc(-c2ccccc2)nc2ccccc12	i	i	70*	5	+
CCOc1cccc(/C(O)=C2/C(=O)C(=O)N(CCCOC)C2c2cccs2)c1 (configuration not stated)	·	·	1	9	·
Cc1ccc(-c2csc(N(CC3CCCO3)C(=O)c3ccco3)n2)cc1 (configuration not stated)	i	i	72*	14	+
COC(=O)CSc1nc(COc2ccccc2)nc2ccccc12	i	i	·	·	·
Cc1ccccc1S(=O)(=O)c1c(C)cc(C)n(C(C)C)c1=O	i	i	71*	3	+
O=S(=O)(c1ccc(F)cc1)c1snnc1-c1ccccc1	i	i	69*	-1	+
Cc1ccc(-c2nc(N3CCN(C)CC3)c3ccccc3n2)cc1	i	i	·	·	·
Cc1ccc2c(c1)cc(C)c1nn(CC(=O)N3CCCC3)c(=O)n12	·	·	-6	5	·
CCOC(=O)C(Cc1ccccc1)(NC(C)=O)C(=O)OCC	i	i	85*	8	i
CCCCC(CC)CN1CN(CC(CC)CCCC)CC(C)(N)C1 (configuration not stated)	·	·	50	10	i
CCc1ccc(Nc2oc(C)cc(=O)c2C(C)=O)cc1	i	i	68*	24	i
COc1ccc(OC)c(NC(=O)C(CC(=O)O)Cc2ccc(Cl)cc2)c1 (configuration not stated)	i	i	7	11	·
COc1ccc(N(CC(=O)N2CCN(c3cccc(Cl)c3)CC2)S(C)(=O)=O)cc1	·	·	-17	6	·
CC(=O)N(Cc1cccs1)Cc1cc2ccc(C)c(C)c2nc1Cl	i	i	77*	8	i
CCOc1cccc(C2C(C(=O)c3ccco3)=C(O)C(=O)N2CCCOC)c1 (configuration not stated)	·	·	-3	11	·
SMILES	CHT allo act	CHT block	EP2 modulator	EP2 antag	EP2 cAMP induct
Cc1cc(=O)cc(C)n1-c1ccc(F)cc1F	i	i	16	2	·
CN(/N=C\c1ccc(O)c(O)c1)c1nc(-c2ccccc2)cc(-c2ccccc2)n1	i	i	67*	9	i
CCOC(=O)c1c(-c2ccc(C)cc2)csc1NC(=O)CCN1CCOCC1	i	i	90*	5	+
Cc1ccc(/C=N/N(Cc2ccccc2)c2ccccc2)o1	i	i	69*	6	+
CC(=O)OCC(=O)[C@@]12OC(C)(C)O[C@@H]1C[C@H]1[C@H]3CC=C4C[C@@H](O)CC[C@]4(C)[C@@H]3CC[C@@]12C	·	·	52	40*	i
COc1ccccc1NC(=S)N(Cc1cc2cccc(C)c2[nH]c1=O)C1CCCC1	·	·	38	13	·
O=C(Nc1ccc(Cl)cc1)Nc1ccccc1NS(=O)(=O)c1cccs1	i	i	-22	16	·
COc1cccc(CNc2nc3ccccc3n2CCN2CCOCC2)c1	·	·	-67	10	·
Cc1ccc(C(=O)Nc2ccccc2N2CCCCC2)cc1[N+](=O)[O-]	i	i	66*	1	+
CN(Cc1ccccc1)c1nc2c(c(=O)[nH]c(=O)n2C)n1Cc1ccccc1Cl	i	i	77*	3	+
O=C(c1ccc(Cl)cc1)c1oc2ccccc2c1CS(=O)(=O)c1ccccc1	i	i	80*	3	+
Cc1ccc(-c2nc(P(=O)(c3ccccc3)c3ccccc3)c(N3CCOCC3)o2)cc1	i	i	65*	10	i
COc1ccccc1/C=N/N(C(C)=O)c1nc(-c2ccc(F)cc2)cs1	i	i	73*	3	i
COC(=O)c1c(NC(=O)c2cc(OC)c(OC)c(OC)c2)sc(C(=O)N2CCCCC2)c1C	·	·	-2	13	·
Cc1onc(-c2ccccc2)c1C(=O)N(Cc1ccco1)Cc1cccs1	·	·	98*	9	+
Cc1c(C(=O)Nc2cccc3cccnc23)oc2ccccc12	i	i	65*	8	+
COc1ccc(C=Nc2ccc3[nH]ncc3c2)c(O)c1	i	i	0	5	·
Nc1ccc(N(CCO)CCO)cc1	i	i	21	12	·
Brc1ccc(-c2ccc(/C=N/Nc3nc(N4CCOCC4)nc(N4CCOCC4)n3)o2)cc1	i	i	67*	5	+
C[C@H]1[C@H](C)CC[C@]2(C(=O)O)CC[C@]3(C)C(=CCC4[C@@]5(C)C[C@@H](O)[C@H](O)[C@@](C)(CO)C5[C@H](O)C[C@]43C)[C@H]12 (some centres not stated)	·	·	-1	14	·
C=CCSc1nc2ccccc2n1S(=O)(=O)c1ccc(C)cc1	i	i	67*	11	+
O=C(NC(=S)NNC(=O)c1ccccc1O)c1ccccc1	i	i	·	·	·
COc1cc2c(cc1OC)-c1cc(Nc3ccc4c(c3)OCCO4)nc(=O)n1CC2	i	i	56	13	i
c1ccc2c(c1)OCC(c1csc3ncnc(N4CCCCC4)c13)O2 (configuration not stated)	i	i	84*	19	+
Cc1cc(C)nc(/N=C(\N)Nc2ccc(S(=O)(=O)O)cc2)n1	·	·	-16	6	·
NC(=O)CSc1nnc2n(Cc3ccc(F)cc3)c3ccccc3n12	·	·	1	9	·
Brc1ccccc1Cn1c(-c2cscn2)nc2ccccc21	i	i	80*	4	+
Cc1ncoc1C(=O)N1CCc2c([nH]c3ccccc23)C1c1ccccc1F (configuration not stated)	i	i	12	12	·

Screening data deposited in PubChem by several laboratories.
